Test results reported in ChEMBL document CHEMBL1157539, “Thousands of chemical starting points for antimalarial lead identification” (Nature, 2010).

Each compound was assayed on Plasmodium falciparum (assay: GSK_TCMDC: Inhibition of Plasmodium falciparum 3D7 in whole red blood cells, using parasite LDH activity as an index of growth. Test compounds present at 2uM).
Assay type: functional

| Structure (SMILES) | Inhibition [%] |
| --- | --- |
| CC(C)(C)NS(=O)(=O)c1cc(C(=O)N2CCC(CCN3CCC(O)(c4cccc(C(F)(F)F)c4)CC3)(c3cccc(F)c3)CC2)c(Cl)cc1F | 88 |
| CC[C@H](C)CNC(=O)c1cncc(-c2ccc(CNC3CCCC3)cc2)c1.O=C(O)C(F)(F)F | 97 |
| COc1ccccc1C1CCN(C2CCC(NC(=O)/C=C/c3ccc(C(F)(F)F)cc3F)CC2)CC1 (centres undefined) | 95 |
| Cc1cc(C)cc(-n2c(C)cc(/C=C3\SC(=Nc4ccc(Cl)cc4)NC3=O)c2C)c1 | 97 |
| Cc1ccccc1C1CCN(C2CCC(NC(=O)c3ccc(-c4ccccc4)s3)CC2)CC1 (centres undefined) | 100 |
| Cc1ccccc1C1CCN(C2CCC(NC(=O)/C=C/c3cc(C(F)(F)F)ccc3F)CC2)CC1 (centres undefined) | 100 |
| Cc1c(CNCCCNc2nc3ccccc3[nH]2)sc(C(F)F)c1Br.Cl | 100 |
| CC(C)CCn1c(Sc2ccc(C#N)c([N+](=O)[O-])c2)nnc1-c1ccccc1Cl | 93 |
| O=C(Nc1ccc(Cl)cn1)c1sc2ccccc2c1O | 99 |
| Nc1c2c(nc3ccc(C(=O)Nc4ccccc4)cc13)CCCC2 | 100 |
| CCCOc1cccc(C(=O)N[C@@H](Cc2ccccc2)[C@H](O)CNCc2cccc(OC)c2)c1 | 100 |
| COc1cc(NC(=O)Nc2cc(C)nc3ccccc23)cc(OC)c1 | 100 |
| CN(C)Cc1cccc(-c2cc3c(-c4cnn(C)c4)c(Cl)cnc3[nH]2)c1 | 96 |
| CN1CCN(Cc2c(O)ccc3c(=O)c(Oc4ccc(C(C)(C)C)cc4)c(C(F)(F)F)oc23)CC1 | 99 |
